# Experimental data published in PubChem BioAssay AID1508601 (ICCB-Longwood Screening Facility, Harvard Medical School, 2020).
# In all, about 5,700 compounds went through this assay and about 85 (1%) were called active. The sample holds actives, similar compounds and a random draw of the others, so the mix is not that of the screen. Cut-off read from the data, not from the text of the source: active = p53-positive nuclei above about 36% (passing the limit was not always enough); inactive = the rest.
# Columns and labels:
# [1] = p53 stabilisation in HPV-positive human cells, imaging, p53-positive nuclei imaging, 24 h, 48 h (AID 1508601); conditions: 24/48 h
# [2] = molecular target: Cellular tumor antigen p53 (Homo sapiens) (UniProt P04637); test: as above; conditions: 24/48 h, stronger effect = higher value
# [3] = measured here: cell number at 24 h, concentration not given here
# [4] = measured here: cell number at 48 h, concentration not given here
# [5] = measured here: p53 positive nuclei at 24 h, concentration not given here
# [6] = measured here: cell number at 24 h, Library stock concentration: 80 uM
# [7] = measured here: cell number at 24 h, Library stock concentration: 400 uM
# [8] = measured here: cell number at 24 h, Library stock concentration: 2 mM
# [9] = measured here: cell number at 24 h, Library stock concentration: 10 mM
# [10] = measured here: cell number at 48 h, Library stock concentration: 80 uM
# [11] = measured here: cell number at 48 h, Library stock concentration: 400 uM
# [12] = measured here: cell number at 48 h, Library stock concentration: 2 mM
# [13] = measured here: cell number at 48 h, Library stock concentration: 10 mM
# [14] = Library stock concentration: 80 uM
# [15] = Library stock concentration: 400 uM
# [16] = Library stock concentration: 2 mM
# [17] = Library stock concentration: 10 mM
# [18] = measured here: p53 positive nuclei at 24 h, Library stock concentration: 80 uM
# [19] = measured here: p53 positive nuclei at 24 h, Library stock concentration: 400 uM
# [20] = measured here: p53 positive nuclei at 24 h, Library stock concentration: 2 mM
# [21] = measured here: p53 positive nuclei at 24 h, Library stock concentration: 10 mM
# [22] = measured here: cell number at 24 h, Library stock concentration: 3.33 mM
# [23] = measured here: cell number at 48 h, Library stock concentration: 3.33 mM
# [24] = Library stock concentration: 3.33 mM
# [25] = measured here: p53 positive nuclei at 24 h, Library stock concentration: 3.33 mM
# Sequence of Cellular tumor antigen p53 (Homo sapiens) (P04637 whole entry, looked up): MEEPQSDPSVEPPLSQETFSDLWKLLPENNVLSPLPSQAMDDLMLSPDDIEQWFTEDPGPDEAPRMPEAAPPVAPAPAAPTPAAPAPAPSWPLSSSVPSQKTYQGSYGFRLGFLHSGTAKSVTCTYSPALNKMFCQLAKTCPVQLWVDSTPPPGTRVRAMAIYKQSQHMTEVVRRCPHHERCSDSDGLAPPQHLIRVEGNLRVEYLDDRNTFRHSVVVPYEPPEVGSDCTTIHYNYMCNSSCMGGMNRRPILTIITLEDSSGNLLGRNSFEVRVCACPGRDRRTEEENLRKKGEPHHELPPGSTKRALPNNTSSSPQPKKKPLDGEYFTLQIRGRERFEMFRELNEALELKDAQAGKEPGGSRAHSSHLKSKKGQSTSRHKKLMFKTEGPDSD
structure (smiles),measurement,setting,value
CCCCCCCCNC(=O)Cc1c(C)n(C(=O)c2ccc(Cl)cc2)c2ccc(OC)cc12,"nuclei count, normalised",[1]; [3],104%
same,"nuclei count, normalised",[1]; [4],112%
same,"p53-positive nuclei, normalised",[2]; concentration not given here,0.0988% (inactive)
same,"p53-positive nuclei, normalised",[2]; [5],-0.0319%
O=C1CCCc2occ(C(=O)N3CCc4[nH]nc(C5CCC5)c4C3)c21,"nuclei count, normalised",[1]; [3],110%
same,"nuclei count, normalised",[1]; [4],114%
same,"p53-positive nuclei, normalised",[2]; concentration not given here,-0.00738% (inactive)
same,"p53-positive nuclei, normalised",[2]; [5],-0.086%
OCCCNc1cc(-c2ccnc(Nc3cccc(Cl)c3)n2)ccn1,"nuclei count, normalised",[1]; [6],46%
same,"nuclei count, normalised",[1]; [7],37.5%
same,"nuclei count, normalised",[1]; [8],37%
same,"nuclei count, normalised",[1]; [9],36.9%
same,"nuclei count, normalised",[1]; [10],28.8%
same,"nuclei count, normalised",[1]; [11],20.8%
same,"nuclei count, normalised",[1]; [12],22.2%
same,"nuclei count, normalised",[1]; [13],23.8%
same,"p53-positive nuclei, normalised",[2]; [14],75.9% (active)
same,"p53-positive nuclei, normalised",[2]; [15],41.8% (inactive)
same,"p53-positive nuclei, normalised",[2]; [16],16.5% (inactive)
same,"p53-positive nuclei, normalised",[2]; [17],8.11% (inactive)
same,"p53-positive nuclei, normalised",[2]; [18],23.9%
same,"p53-positive nuclei, normalised",[2]; [19],2.63%
same,"p53-positive nuclei, normalised",[2]; [20],2.24%
same,"p53-positive nuclei, normalised",[2]; [21],1.34%
OCCCCCNc1nccc(-c2cnn(-c3ccc(F)cc3)c2)n1,"nuclei count, normalised",[1]; [3],103%
same,"nuclei count, normalised",[1]; [4],103%
same,"p53-positive nuclei, normalised",[2]; concentration not given here,-0.0141% (inactive)
same,"p53-positive nuclei, normalised",[2]; [5],0.508%
OCCCCCNc1nccc(-c2cnn(-c3ccccc3F)c2)n1,"nuclei count, normalised",[1]; [3],112%
same,"nuclei count, normalised",[1]; [4],73.8%
same,"p53-positive nuclei, normalised",[2]; concentration not given here,0.562% (inactive)
same,"p53-positive nuclei, normalised",[2]; [5],-0.0884%
NC(=Nc1ccc(F)cc1)NO,"nuclei count, normalised",[1]; [3],101%
same,"nuclei count, normalised",[1]; [4],95.3%
same,"p53-positive nuclei, normalised",[2]; concentration not given here,0.0683% (inactive)
same,"p53-positive nuclei, normalised",[2]; [5],-0.0286%
O=C(C=Cn1cnc(-c2cc(C(F)(F)F)cc(C(F)(F)F)c2)n1)N1CC(F)(F)C1,"nuclei count, normalised",[1]; [22],66.2%
same,"nuclei count, normalised",[1]; [23],53%
same,"p53-positive nuclei, normalised",[2]; [24],0.0748% (inactive)
same,"p53-positive nuclei, normalised",[2]; [25],-0.238%
O=C(O)CCC/C=C\C[C@H]1C(=O)C[C@@H](O)[C@@H]1/C=C/[C@@H](O)CCc1ccccc1,"nuclei count, normalised",[1]; [3],102%
same,"nuclei count, normalised",[1]; [4],107%
same,"p53-positive nuclei, normalised",[2]; concentration not given here,0.0806% (inactive)
same,"p53-positive nuclei, normalised",[2]; [5],0.0378%
Cc1nn(C)cc1-c1ccnc(N2CCCC(c3nc4c(C)cccc4[nH]3)C2)n1 (configuration not stated),"nuclei count, normalised",[1]; [3],103%
same,"nuclei count, normalised",[1]; [4],106%
same,"p53-positive nuclei, normalised",[2]; concentration not given here,-0.267% (inactive)
same,"p53-positive nuclei, normalised",[2]; [5],-0.151%
CC1(C)S[C@@H]2C(NC(=O)C(C(=O)O)c3ccccc3)C(=O)N2C1C(=O)O (some centres not stated),"nuclei count, normalised",[1]; [22],119%
same,"nuclei count, normalised",[1]; [23],111%
same,"p53-positive nuclei, normalised",[2]; [24],-0.208% (inactive)
same,"p53-positive nuclei, normalised",[2]; [25],-0.327%
CC(C)c1nn(-c2c(Cl)cccc2Cl)c2nc(Cc3ccc(OCCO)cc3)[nH]c(=O)c12,"nuclei count, normalised",[1]; [6],64.8%
same,"nuclei count, normalised",[1]; [7],36%
same,"nuclei count, normalised",[1]; [8],26.2%
same,"nuclei count, normalised",[1]; [9],26.4%
same,"nuclei count, normalised",[1]; [10],50.6%
same,"nuclei count, normalised",[1]; [11],25.1%
same,"nuclei count, normalised",[1]; [12],17.9%
same,"nuclei count, normalised",[1]; [13],18.4%
same,"p53-positive nuclei, normalised",[2]; [14],27.9% (inactive)
same,"p53-positive nuclei, normalised",[2]; [15],67% (active)
same,"p53-positive nuclei, normalised",[2]; [16],32.9% (inactive)
same,"p53-positive nuclei, normalised",[2]; [17],34.7% (inactive)
same,"p53-positive nuclei, normalised",[2]; [18],18.6%
same,"p53-positive nuclei, normalised",[2]; [19],19.1%
same,"p53-positive nuclei, normalised",[2]; [20],6.59%
same,"p53-positive nuclei, normalised",[2]; [21],4.85%
COc1cc(OC)c2c(=O)[nH]c(-c3cc(C)c(OCCO)c(C)c3)nc2c1,"nuclei count, normalised","[1]; measured here: cell number at 24 h, Library stock concentration: 46 uM",114%
same,"nuclei count, normalised","[1]; measured here: cell number at 24 h, Library stock concentration: 278 uM",107%
same,"nuclei count, normalised","[1]; measured here: cell number at 24 h, Library stock concentration: 1.67 mM",118%
same,"nuclei count, normalised",[1]; [22],108%
same,"nuclei count, normalised",[1]; [9],109%
same,"nuclei count, normalised","[1]; measured here: cell number at 48 h, Library stock concentration: 46 uM",111%
same,"nuclei count, normalised","[1]; measured here: cell number at 48 h, Library stock concentration: 278 uM",108%
same,"nuclei count, normalised","[1]; measured here: cell number at 48 h, Library stock concentration: 1.67 mM",107%
same,"nuclei count, normalised",[1]; [23],103%
same,"nuclei count, normalised",[1]; [13],108%
same,"p53-positive nuclei, normalised",[2]; Library stock concentration: 46 uM,0.0206% (inactive)
same,"p53-positive nuclei, normalised",[2]; Library stock concentration: 278 uM,0.323% (inactive)
same,"p53-positive nuclei, normalised",[2]; Library stock concentration: 1.67 mM,0.07% (inactive)
same,"p53-positive nuclei, normalised",[2]; [24],0.152% (inactive)
same,"p53-positive nuclei, normalised",[2]; [17],-0.223% (inactive)
same,"p53-positive nuclei, normalised","[2]; measured here: p53 positive nuclei at 24 h, Library stock concentration: 46 uM",-0.102%
same,"p53-positive nuclei, normalised","[2]; measured here: p53 positive nuclei at 24 h, Library stock concentration: 278 uM",0.166%
same,"p53-positive nuclei, normalised","[2]; measured here: p53 positive nuclei at 24 h, Library stock concentration: 1.67 mM",-0.00477%
same,"p53-positive nuclei, normalised",[2]; [25],0.0179%
same,"p53-positive nuclei, normalised",[2]; [21],-0.153%
OC(c1cc(C(F)(F)F)nc2c(C(F)(F)F)cccc12)[C@H]1CCCCN1 (some centres not stated),"nuclei count, normalised","[1]; measured here: cell number at 24 h, Library stock concentration: 500 nM",110%
same,"nuclei count, normalised","[1]; measured here: cell number at 24 h, Library stock concentration: 1.5 uM",109%
same,"nuclei count, normalised","[1]; measured here: cell number at 24 h, Library stock concentration: 4.6 uM",109%
same,"nuclei count, normalised","[1]; measured here: cell number at 24 h, Library stock concentration: 13.7 uM",101%
same,"nuclei count, normalised","[1]; measured here: cell number at 24 h, Library stock concentration: 41 uM",117%
same,"nuclei count, normalised","[1]; measured here: cell number at 24 h, Library stock concentration: 123 uM",109%
same,"nuclei count, normalised","[1]; measured here: cell number at 24 h, Library stock concentration: 370 uM",109%
same,"nuclei count, normalised","[1]; measured here: cell number at 24 h, Library stock concentration: 1.111 mM",110%
same,"nuclei count, normalised",[1]; [22],95.3%
same,"nuclei count, normalised","[1]; measured here: cell number at 24 h, Library stock concentration: 3.333 mM",112%
same,"nuclei count, normalised",[1]; [9],86.2%
same,"nuclei count, normalised","[1]; measured here: cell number at 48 h, Library stock concentration: 500 nM",105%
same,"nuclei count, normalised","[1]; measured here: cell number at 48 h, Library stock concentration: 1.5 uM",105%
same,"nuclei count, normalised","[1]; measured here: cell number at 48 h, Library stock concentration: 4.6 uM",112%
same,"nuclei count, normalised","[1]; measured here: cell number at 48 h, Library stock concentration: 13.7 uM",103%
same,"nuclei count, normalised","[1]; measured here: cell number at 48 h, Library stock concentration: 41 uM",120%
same,"nuclei count, normalised","[1]; measured here: cell number at 48 h, Library stock concentration: 123 uM",113%
same,"nuclei count, normalised","[1]; measured here: cell number at 48 h, Library stock concentration: 370 uM",110%
same,"nuclei count, normalised","[1]; measured here: cell number at 48 h, Library stock concentration: 1.111 mM",113%
same,"nuclei count, normalised",[1]; [23],94.9%
same,"nuclei count, normalised","[1]; measured here: cell number at 48 h, Library stock concentration: 3.333 mM",116%
same,"nuclei count, normalised",[1]; [13],99.6%
same,"p53-positive nuclei, normalised",[2]; Library stock concentration: 500 nM,-0.00517% (inactive)
same,"p53-positive nuclei, normalised",[2]; Library stock concentration: 1.5 uM,-0.125% (inactive)
same,"p53-positive nuclei, normalised",[2]; Library stock concentration: 4.6 uM,0.0484% (inactive)
same,"p53-positive nuclei, normalised",[2]; Library stock concentration: 13.7 uM,-0.00344% (inactive)
same,"p53-positive nuclei, normalised",[2]; Library stock concentration: 41 uM,-0.185% (inactive)
same,"p53-positive nuclei, normalised",[2]; Library stock concentration: 123 uM,-0.102% (inactive)
same,"p53-positive nuclei, normalised",[2]; Library stock concentration: 370 uM,-0.0936% (inactive)
same,"p53-positive nuclei, normalised",[2]; Library stock concentration: 1.111 mM,-0.065% (inactive)
same,"p53-positive nuclei, normalised",[2]; [24],4.69% (inactive)
same,"p53-positive nuclei, normalised",[2]; Library stock concentration: 3.333 mM,-0.144% (inactive)
same,"p53-positive nuclei, normalised",[2]; [17],1.04% (inactive)
same,"p53-positive nuclei, normalised","[2]; measured here: p53 positive nuclei at 24 h, Library stock concentration: 500 nM",0.0755%
same,"p53-positive nuclei, normalised","[2]; measured here: p53 positive nuclei at 24 h, Library stock concentration: 1.5 uM",-0.239%
same,"p53-positive nuclei, normalised","[2]; measured here: p53 positive nuclei at 24 h, Library stock concentration: 4.6 uM",-0.0294%
same,"p53-positive nuclei, normalised","[2]; measured here: p53 positive nuclei at 24 h, Library stock concentration: 13.7 uM",-0.185%
same,"p53-positive nuclei, normalised","[2]; measured here: p53 positive nuclei at 24 h, Library stock concentration: 41 uM",-0.239%
same,"p53-positive nuclei, normalised","[2]; measured here: p53 positive nuclei at 24 h, Library stock concentration: 123 uM",-0.134%
same,"p53-positive nuclei, normalised","[2]; measured here: p53 positive nuclei at 24 h, Library stock concentration: 370 uM",-0.187%
same,"p53-positive nuclei, normalised","[2]; measured here: p53 positive nuclei at 24 h, Library stock concentration: 1.111 mM",-0.0384%
same,"p53-positive nuclei, normalised",[2]; [25],2.85%
same,"p53-positive nuclei, normalised","[2]; measured here: p53 positive nuclei at 24 h, Library stock concentration: 3.333 mM",-0.036%
same,"p53-positive nuclei, normalised",[2]; [21],1.37%
